Test results: PubChem BioAssay (EPA / NIEHS)
Activity calls are given as the source filed them. Rule for the calls: active = hit-call score of the fitted dose curve at least 0.9, where 1 is the maximum; inactive = score below 0.9.

Assays:
[1] = CEETOX_H295R_PROG: CeeTox H295R High-throughput Steroidogenesis Assay for Progesterone (PROG) (AID 2283442); conditions: actives raise or lower the signal;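 for AC50: human H295R adrenal cells primed with 10 µM forskolin before dosing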
Procedure, shortened: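 Measured analyte is progesterone secreted by H295R cells at 48 h of chemical treatment, following 10 uM forskolin priming. Quantitation used HPLC-MS/MS against a 7-point standard curve; cytotoxicity was checked by MTT absorbance.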

[2] = CEETOX_H295R_TESTO: CeeTox H295R High-throughput Steroidogenesis Assay for Testosterone (TESTO) (AID 2283457); conditions: actives raise or lower the signal;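 for AC50: cells exposed to chemicals for 48 h before medium collection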
Procedure, shortened: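 Steroidogenesis in H295R cells following OECD 456 with minor changes; 48 h exposure. Medium testosterone by HPLC-MS/MS, DMSO as baseline, with MTT viability run in parallel.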

[3] = read-out: Tumor necrosis factor receptor superfamily member 6 (Homo sapiens) (UniProt P25445); test: LTEA_HepaRG_FAS: Life Technologies and Expression Analysis (LTEA) Assay for Fas cell surface death receptor (FAS) using HepaRG (AID 2283447); conditions: mRNA level, 48 h; actives raise or lower the signal
Procedure, shortened: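 Differentiated HepaRG cells in serum-free induction medium were exposed 48 h to 8 half-log concentrations up to 100 uM in 0.5% DMSO, in duplicate. FAS mRNA was measured by qRT-PCR normalised to ACTB, GAPDH and POLR2A; bidirectional fit versus DMSO.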

[4] = read-out: Fatty acid synthase (Homo sapiens) (UniProt P49327); test: LTEA_HepaRG_FASN: Life Technologies and Expression Analysis (LTEA) Assay for Fatty Acid Synthase (FASN) using HepaRG (AID 2283448); conditions: mRNA level, 48 h; actives raise or lower the signal
Procedure, shortened: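 Differentiated human HepaRG cells were exposed for 48 h in serum-free induction medium to eight half-log concentrations up to 100 uM in 0.5% DMSO, in duplicate. FASN mRNA was quantified by TaqMan qRT-PCR, normalized to ACTB/GAPDH/POLR2A, and fitted bidirectionally against DMSO.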

[5] = read-out: Cyclin Dependent Kinase Inhibitor 1A (CDKN1A), CDKN1A (gene 1026); test: LTEA_HepaRG_CDKN1A: Life Technologies and Expression Analysis (LTEA) Assay for Cyclin Dependent Kinase Inhibitor 1A (CDKN1A) using HepaRG (AID 2283450); conditions: mRNA level, 48 h; actives raise or lower the signal
Procedure, shortened: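 Gain or loss of CDKN1A transcript is scored by bidirectional fitting against 0.5% DMSO vehicle. Human HepaRG cultures receive chemicals for 48 h across an 8-point series peaking at 100 uM; expression comes from qRT-PCR.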

[6] = read-out: flavin-containing dimethylaniline monooxygenases 3 (FMO3), FMO3 (gene 2328); test: LTEA_HepaRG_FMO3: Life Technologies and Expression Analysis (LTEA) Assay for flavin-containing dimethylaniline monooxygenases 3 (FMO3) using HepaRG (AID 2283453); conditions: mRNA level, 48 h; actives raise or lower the signal
Procedure, shortened: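 HepaRG, 48 h exposure, 8-pt half-log series from 100 uM, 0.5% DMSO vehicle, duplicates; FMO3 transcript by Fluidigm TaqMan qRT-PCR, housekeeping-normalized; gain/loss fit vs DMSO.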

[7] = read-out: Cytochrome P450 (CYP1A1), CYP1A1 (gene 1543); test: LTEA_HepaRG_CYP1A1: Life Technologies and Expression Analysis (LTEA) Assay for Cytochrome P450 (CYP1A1) using HepaRG (AID 2283454); conditions: mRNA level, 48 h; actives raise or lower the signal
Procedure, shortened: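 Using HepaRG cultures with 0.5% DMSO as vehicle, eight-concentration exposures (max 100 uM) lasted 48 h. Transcript levels were measured by TaqMan qRT-PCR and normalized to ACTB, GAPDH and POLR2A.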

[8] = read-out: CFLAR gene, CFLAR (gene 8837); test: LTEA_HepaRG_CFLAR: Life Technologies and Expression Analysis (LTEA) Assay for CFLAR gene using HepaRG (AID 2283455); conditions: mRNA level, 48 h; actives raise or lower the signal
Procedure, shortened: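 Differentiated HepaRG cells in serum-free induction medium were exposed 48 h in duplicate to eight half-log concentrations up to 100 uM in 0.5% DMSO; mRNA measured by TaqMan qRT-PCR, normalized to ACTB, GAPDH, POLR2A; bidirectional fitting versus DMSO.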

[9] = read-out: Forkhead box O1 (FOXO1), FOXO1 (gene 2308); test: LTEA_HepaRG_FOXO1: Life Technologies and Expression Analysis (LTEA) Assay for Forkhead box O1 (FOXO1) using HepaRG (AID 2283456); conditions: mRNA level, 48 h; actives raise or lower the signal
Procedure, shortened: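 Differentiated HepaRG cells, in serum-free induction medium with 0.5% DMSO, exposed 48 h in duplicate to 8-point half-log series from 100 uM. FOXO1 mRNA measured by TaqMan qRT-PCR, normalized to ACTB, GAPDH, POLR2A; bidirectional fit versus DMSO.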

[10] = read-out: growth arrest and DNA damage 45 (GADD45A), GADD45A (gene 1647); test: LTEA_HepaRG_GADD45A: Life Technologies and Expression Analysis (LTEA) Assay for growth arrest and DNA damage 45 (GADD45A) using HepaRG (AID 2283458); conditions: mRNA level, 48 h; actives raise or lower the signal
Procedure, shortened: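 Differentiated HepaRG cells were exposed in duplicate for 48 h in serum-free induction medium to 8-point half-log concentrations up to 100 uM in 0.5% DMSO. GADD45A mRNA was measured by TaqMan qRT-PCR, normalized to ACTB, GAPDH and POLR2A, with bidirectional fitting versus DMSO.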

[11] = read-out: Forkhead box O3 (FOXO3), FOXO3 (gene 2309); test: LTEA_HepaRG_FOXO3: Life Technologies and Expression Analysis (LTEA) Assay for Forkhead box O3 (FOXO3) using HepaRG (AID 2283459); conditions: mRNA level, 48 h; actives raise or lower the signal
Procedure, shortened: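 Differentiated human HepaRG cells, 48 h post-plating, exposed in duplicate for 48 h in serum-free induction medium; 8-point half-log series from 100 uM in 0.5% DMSO. FOXO3 mRNA by TaqMan qRT-PCR, normalized to ACTB/GAPDH/POLR2A; bidirectional fit versus DMSO.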

[12] = read-out: ABC Transporter (ABCB1), ABCB1 (gene 5243); test: LTEA_HepaRG_ABCB1: Life Technologies and Expression Analysis (LTEA) Assay for ABC Transporter (ABCB1) using HepaRG (AID 2283460); conditions: mRNA level, 48 h; actives raise or lower the signal
Procedure, shortened: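 HepaRG cells exposed in duplicate for 48 h in serum-free induction medium to eight half-log concentrations up to 100 uM in 0.5% DMSO. ABCB1 mRNA quantified by qRT-PCR, normalised to ACTB, GAPDH and POLR2A; fitted bidirectionally versus DMSO.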

[13] = read-out: growth arrest and DNA damage 45 (GADD45B), GADD45B (gene 4616); test: LTEA_HepaRG_GADD45B: Life Technologies and Expression Analysis (LTEA) Assay for growth arrest and DNA damage 45 (GADD45B) using HepaRG (AID 2283461); conditions: mRNA level, 48 h; actives raise or lower the signal
Procedure, shortened: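 Human HepaRG monolayers receive chemicals for 48 h at eight half-log concentrations, highest 100 uM, in 0.5% DMSO. Expression is measured by TaqMan qRT-PCR and normalized to ACTB, GAPDH and POLR2A.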

[14] = read-out: ABC Transporter (ABCC3), ABCC3 (gene 8714); test: LTEA_HepaRG_ABCC3: Life Technologies and Expression Analysis (LTEA) Assay for ABC Transporter (ABCC3) using HepaRG (AID 2283462); conditions: mRNA level, 48 h; actives raise or lower the signal
Procedure, shortened: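 Transcriptional change of ABCC3 in HepaRG after 48 h treatment, determined by qRT-PCR normalized to endogenous controls. Concentrations spanned eight half-log steps to 100 uM in 0.5% DMSO.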

[15] = read-out: ABC Transporter (ABCB11), ABCB11 (gene 8647); test: LTEA_HepaRG_ABCB11: Life Technologies and Expression Analysis (LTEA) Assay for ABC Transporter (ABCB11) using HepaRG (AID 2283463); conditions: mRNA level, 48 h; actives raise or lower the signal
Procedure, shortened: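 Differentiated human HepaRG cells in serum-free induction medium, dosed in duplicate for 48 h. Eight-point half-log series from 100 uM in 0.5% DMSO; ABCB11 mRNA by qRT-PCR, normalized to ACTB, GAPDH, POLR2A, fitted bidirectionally versus DMSO.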

[16] = read-out: ABC Transporter (ABCC2), ABCC2 (gene 1244); test: LTEA_HepaRG_ABCC2: Life Technologies and Expression Analysis (LTEA) Assay for ABC Transporter (ABCC2) using HepaRG (AID 2283464); conditions: mRNA level, 48 h; actives raise or lower the signal
Procedure, shortened: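 After plating and 48 h culture, HepaRG medium is replaced with serum-free induction medium and chemicals are added (8 concentrations, max 100 uM, 0.5% DMSO) for 48 h. Total RNA then undergoes qRT-PCR for ABCC2 with housekeeping normalization.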

[17] = read-out: Broad substrate specificity ATP-binding cassette transporter ABCG2 (Homo sapiens) (UniProt Q9UNQ0); test: LTEA_HepaRG_ABCG2: Life Technologies and Expression Analysis (LTEA) Assay for ABC Transporter (ABCG2) using HepaRG (AID 2283465); conditions: mRNA level, 48 h; actives raise or lower the signal
Procedure, shortened: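 Differentiated HepaRG cells were exposed for 48 h in serum-free induction medium to 8 half-log concentrations, top 100 uM, in 0.5% DMSO. ABCG2 mRNA was measured by qRT-PCR, normalized to ACTB, GAPDH and POLR2A, with bidirectional fitting versus DMSO.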

[18] = read-out: ATP-citrate lyase (ACLY), ACLY (gene 47); test: LTEA_HepaRG_ACLY: Life Technologies and Expression Analysis (LTEA) Assay for ATP-citrate lyase (ACLY) using HepaRG (AID 2283466); conditions: mRNA level, 48 h; actives raise or lower the signal
Procedure, shortened: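 Differentiated HepaRG cells exposed 48 h in serum-free induction medium to eight half-log concentrations up to 100 uM in 0.5% DMSO, duplicates. Transcript measured by Fluidigm TaqMan qRT-PCR, normalized to ACTB, GAPDH, POLR2A; bidirectional fit versus DMSO.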

[19] = CEETOX_H295R_ESTRONE: CeeTox H295R High-throughput Steroidogenesis Assay for Estrone (AID 2283441); conditions: actives raise or lower the signal;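 note: estrone secreted into medium measured by LC-MS/MS after dansyl derivatization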;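 for AC50: human adrenal H295R cells prestimulated with forskolin for two days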
Procedure, shortened: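 H295R cells; 48 h forskolin (10 uM) prestimulation; 48 h compound exposure, 0.1% DMSO final. Medium estrone: MTBE extraction, dansyl derivatization, HPLC-MS/MS. Bidirectional fit vs DMSO.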

[20] = read-out: Cyclin D2 (CCND2), CCND2 (gene 894); test: LTEA_HepaRG_CCND2: Life Technologies and Expression Analysis (LTEA) Assay for Cyclin D2 (CCND2) using HepaRG (AID 2283449); conditions: mRNA level, 48 h; actives raise or lower the signal;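 note: CCND2 transcript measured by TaqMan qRT-PCR and normalised to three housekeeping genes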
Procedure, shortened: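 Chemicals in 0.5% DMSO, eight half-log concentrations from 100 uM top, were applied in duplicate for 48 h to human HepaRG cells in serum-free induction medium. CCND2 mRNA by TaqMan qRT-PCR, normalised to ACTB/GAPDH/POLR2A; bidirectional fit versus DMSO.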

Broad substrate specificity ATP-binding cassette transporter ABCG2 (Homo sapiens), sequence (Q9UNQ0 whole entry, looked up): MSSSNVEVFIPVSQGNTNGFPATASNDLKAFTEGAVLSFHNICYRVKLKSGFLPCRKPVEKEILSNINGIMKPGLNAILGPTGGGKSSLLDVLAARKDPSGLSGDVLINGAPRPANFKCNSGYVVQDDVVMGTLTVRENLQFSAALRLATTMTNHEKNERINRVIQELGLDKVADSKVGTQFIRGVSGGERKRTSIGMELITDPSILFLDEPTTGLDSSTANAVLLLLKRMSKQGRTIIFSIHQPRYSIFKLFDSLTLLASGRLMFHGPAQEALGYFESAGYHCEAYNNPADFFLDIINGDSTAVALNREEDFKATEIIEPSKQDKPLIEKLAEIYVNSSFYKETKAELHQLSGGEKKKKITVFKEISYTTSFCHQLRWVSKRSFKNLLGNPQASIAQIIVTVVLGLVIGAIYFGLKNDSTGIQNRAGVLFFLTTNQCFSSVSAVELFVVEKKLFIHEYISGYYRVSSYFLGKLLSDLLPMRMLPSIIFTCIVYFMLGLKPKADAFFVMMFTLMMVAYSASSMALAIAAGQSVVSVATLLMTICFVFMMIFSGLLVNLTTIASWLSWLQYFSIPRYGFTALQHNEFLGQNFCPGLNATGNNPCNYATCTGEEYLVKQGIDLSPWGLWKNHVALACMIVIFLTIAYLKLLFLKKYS
Fatty acid synthase (Homo sapiens), sequence (P49327 whole entry, looked up): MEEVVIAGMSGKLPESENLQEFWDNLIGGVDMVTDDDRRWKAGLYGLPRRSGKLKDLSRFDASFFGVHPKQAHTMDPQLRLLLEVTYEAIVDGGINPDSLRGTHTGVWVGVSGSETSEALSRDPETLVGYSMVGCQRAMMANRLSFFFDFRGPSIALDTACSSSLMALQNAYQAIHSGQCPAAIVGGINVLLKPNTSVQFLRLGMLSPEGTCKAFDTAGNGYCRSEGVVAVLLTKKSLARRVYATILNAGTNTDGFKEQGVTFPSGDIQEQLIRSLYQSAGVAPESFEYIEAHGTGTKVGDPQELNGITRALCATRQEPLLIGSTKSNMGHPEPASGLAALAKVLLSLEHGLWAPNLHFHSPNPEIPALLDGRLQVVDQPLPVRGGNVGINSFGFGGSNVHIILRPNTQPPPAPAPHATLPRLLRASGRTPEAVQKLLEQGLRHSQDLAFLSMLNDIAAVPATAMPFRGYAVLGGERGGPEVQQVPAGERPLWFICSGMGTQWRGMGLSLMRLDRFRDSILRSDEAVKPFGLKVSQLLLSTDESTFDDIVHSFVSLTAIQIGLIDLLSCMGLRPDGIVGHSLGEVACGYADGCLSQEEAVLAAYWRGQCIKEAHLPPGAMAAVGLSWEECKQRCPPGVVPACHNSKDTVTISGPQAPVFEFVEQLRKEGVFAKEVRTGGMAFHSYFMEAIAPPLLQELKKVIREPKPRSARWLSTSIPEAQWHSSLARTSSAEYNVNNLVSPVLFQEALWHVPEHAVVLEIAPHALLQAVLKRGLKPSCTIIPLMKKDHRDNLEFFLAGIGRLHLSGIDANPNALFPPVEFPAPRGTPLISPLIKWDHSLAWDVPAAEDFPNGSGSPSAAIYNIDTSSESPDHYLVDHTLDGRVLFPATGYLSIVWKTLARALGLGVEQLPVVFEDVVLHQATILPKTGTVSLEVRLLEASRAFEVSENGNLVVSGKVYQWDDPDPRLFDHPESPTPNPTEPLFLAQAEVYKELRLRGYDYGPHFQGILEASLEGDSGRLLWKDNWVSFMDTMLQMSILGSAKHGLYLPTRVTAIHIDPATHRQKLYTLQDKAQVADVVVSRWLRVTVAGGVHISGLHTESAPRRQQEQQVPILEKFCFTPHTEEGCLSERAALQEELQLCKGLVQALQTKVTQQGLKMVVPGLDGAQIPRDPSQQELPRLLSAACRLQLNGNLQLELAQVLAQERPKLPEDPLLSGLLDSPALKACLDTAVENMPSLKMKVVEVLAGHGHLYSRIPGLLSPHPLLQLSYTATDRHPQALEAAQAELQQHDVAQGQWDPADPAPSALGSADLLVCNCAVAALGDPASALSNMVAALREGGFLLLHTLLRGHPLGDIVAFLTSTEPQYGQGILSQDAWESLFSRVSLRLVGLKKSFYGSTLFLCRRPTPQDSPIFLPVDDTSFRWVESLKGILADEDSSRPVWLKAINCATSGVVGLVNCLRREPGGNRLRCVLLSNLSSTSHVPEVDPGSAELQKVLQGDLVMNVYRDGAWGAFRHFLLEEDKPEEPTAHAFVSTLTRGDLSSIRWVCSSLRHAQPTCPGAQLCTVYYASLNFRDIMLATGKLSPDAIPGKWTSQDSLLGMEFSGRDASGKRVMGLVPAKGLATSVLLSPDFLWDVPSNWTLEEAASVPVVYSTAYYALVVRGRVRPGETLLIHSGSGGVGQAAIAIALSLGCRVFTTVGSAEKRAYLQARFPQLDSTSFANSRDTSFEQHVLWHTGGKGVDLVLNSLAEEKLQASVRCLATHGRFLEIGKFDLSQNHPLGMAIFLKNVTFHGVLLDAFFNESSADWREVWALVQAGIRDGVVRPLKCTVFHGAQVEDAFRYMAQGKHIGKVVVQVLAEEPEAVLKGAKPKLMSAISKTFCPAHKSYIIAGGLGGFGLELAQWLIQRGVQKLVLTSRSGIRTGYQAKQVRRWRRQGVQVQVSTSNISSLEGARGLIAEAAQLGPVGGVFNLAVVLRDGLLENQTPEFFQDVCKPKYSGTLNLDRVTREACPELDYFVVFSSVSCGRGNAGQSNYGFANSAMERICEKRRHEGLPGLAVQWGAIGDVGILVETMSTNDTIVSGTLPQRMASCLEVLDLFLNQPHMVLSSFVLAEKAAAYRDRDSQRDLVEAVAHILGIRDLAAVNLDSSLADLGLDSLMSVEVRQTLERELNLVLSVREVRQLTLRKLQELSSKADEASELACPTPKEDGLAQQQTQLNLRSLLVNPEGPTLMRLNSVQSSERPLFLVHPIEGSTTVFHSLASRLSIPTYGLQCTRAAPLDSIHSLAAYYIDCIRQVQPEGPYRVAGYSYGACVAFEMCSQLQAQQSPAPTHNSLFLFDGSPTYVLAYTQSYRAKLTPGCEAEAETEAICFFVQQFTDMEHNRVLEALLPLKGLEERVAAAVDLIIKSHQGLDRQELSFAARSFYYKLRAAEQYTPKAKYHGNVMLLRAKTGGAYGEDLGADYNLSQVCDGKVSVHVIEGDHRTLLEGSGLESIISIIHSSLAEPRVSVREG

## COc1ccc(N)cc1
[1]
  AC50: 16.4 µM (active)

## COC(=O)Nc1cccc(OC(=O)Nc2cccc(C)c2)c1
[1]
  outcome: inactive

## OC(Cc1ccccc1Cl)(Cn1[nH]cnc1=S)C1(Cl)CC1 (centres undefined)
[1]
  outcome: inactive
[2]
  outcome: inactive

## CCCCCCCCCCCCc1cccc(S(=O)(=O)O)c1
[3]
  outcome: inactive
[4]
  outcome: inactive
[5]
  outcome: inactive
[6]
  outcome: inactive
[7]
  AC50: 51.6 µM (active)
[8]
  outcome: inactive
[9]
  AC50: 16.1 µM (active)
[10]
  outcome: inactive
[11]
  AC50: 45 µM (active)
[12]
  outcome: inactive
[13]
  outcome: inactive
[14]
  outcome: inactive
[15]
  outcome: inactive
[16]
  AC50: 45 µM (active)
[17]
  outcome: inactive
[18]
  outcome: inactive

## CCOP(=S)(OCC)O/N=C(\C#N)c1ccccc1
[1]
  AC50: 50 µM (active)

## Cc1cc(C(C)(C)c2ccc(O)c(C)c2)ccc1O
[1]
  outcome: inactive
[2]
  AC50: 5 µM (active)

## CCOCn1c(-c2ccc(Cl)cc2)c(C#N)c(Br)c1C(F)(F)F
[19]
  AC50: 5.33 µM (active)
[1]
  AC50: 2.1 µM (active)

## OC(Cc1ccccc1Cl)(Cn1cncn1)C1(Cl)CC1 (centres undefined)
[19]
  AC50: 7.74 µM (active)
[1]
  AC50: 6.41 µM (active)

## CN(C)C(=S)S
[4]
  outcome: inactive
[20]
  outcome: inactive
[5]
  outcome: inactive
[6]
  outcome: inactive
[7]
  AC50: 64.4 µM (active)
[8]
  outcome: inactive
[9]
  outcome: inactive
[10]
  outcome: inactive
[11]
  outcome: inactive
[12]
  outcome: inactive
[13]
  outcome: inactive
[14]
  outcome: inactive
[15]
  outcome: inactive
[16]
  outcome: inactive
[17]
  outcome: inactive
[18]
  outcome: inactive

## CCCCCCCCCCCCN(C)C
[19]
  outcome: inactive
[1]
  outcome: inactive

## Clc1cccc(Cl)c1Cl
[3]
  outcome: inactive
[4]
  outcome: inactive
[20]
  outcome: inactive
[5]
  outcome: inactive
[6]
  outcome: inactive
[7]
  AC50: 50 µM (active)
[8]
  outcome: inactive
[9]
  outcome: inactive
[10]
  outcome: inactive
[11]
  outcome: inactive
[12]
  outcome: inactive
[13]
  outcome: inactive
[14]
  outcome: inactive
[15]
  outcome: inactive
[16]
  outcome: inactive
[17]
  outcome: inactive
[18]
  outcome: inactive

## CCC[CH2][Sn]([Cl])([Cl])[CH2]CCC
[19]
  outcome: inactive
[1]
  outcome: inactive
